Screening results (PubChem)
This is a sample that favours compounds with a hit; in the whole collection about 7.4% have one here.
PD-1 reverse act: activators reversing PD-1 mediated T-cell inhibition, primary screen, luminescence, primary human CD4 T cells, PD-L1 beads. CellTiter-Glo 96 h. activation, % (no concentration beside the values). 29,000 tested, under 10 active; call rule not given here
Shh pathway inh: Hedgehog pathway signaling inhibitors, primary screen, luminescence, Shh-LIGHT2 cells, Gli-luciferase. 22,000 tested, 2.1% active. Shh-LIGHT2 Gli-luciferase reporter, 30 h. inhibition, % (concentration not given with the values);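 active means mean inhibition across valid replicates above about 65%, limit read from the data; inconclusive means mean under the limit, yet half or more replicates past it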;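 further: pathway switched on by Shh-conditioned medium diluted 1 in 25 in low serum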
NOMO-1 viab: NOMO-1 AML cell viability reduction, primary screen, STK33 inhibitor project, CellTiter-Glo luminescence. 37,000 tested, 7.5% active. inhibition, % (no concentration beside the values). NOMO-1 AML viability, 72 h; in the data active means inhibition above about 80%; inconclusive means no clear call, values can overlap the other calls
YB-1 expression: inhibitors of YB-1 gene expression, primary screen, cell-based, fluorescence; 30,000 tested, 0.37% active; U2OS, qRT-PCR YB-1 vs CDIP delta delta Cp, 16 h; active compounds read high; zero = DMSO, each unit about twofold; delta delta Cp (YB-1 minus CDIP) (no concentration beside the values);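 active means delta delta Cp rounded down to an integer at or above 3, about 3 SD of DMSO wells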;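 further: higher means less YB-1 transcript or more CDIP transcript relative to DMSO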
MITF inhib: inhibitors of MITF, primary screen, MITF inhibitor project, cell-based, luminescence; TRPM1 promoter luciferase, 24 h; inhibition, % (no concentration beside the values); 37,000 tested, 0.28% active; AID 2240, 2010; in the data active means inhibition above about 85%; inconclusive means no clear call, values can overlap the other calls; inactive means below about 68%;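 further: human melanocyte line stably carrying TRPM1 promoter luciferase reporter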
Hits are given with their value; . = inactive; ? = inconclusive; / = no result given.

SMILES | PD-1 reverse act | Shh pathway inh | NOMO-1 viab | YB-1 expression | MITF inhib
C[C@H]1CN([C@@H](C)CO)C(=O)Cc2cc(NS(=O)(=O)c3ccccc3)ccc2O[C@H]1CN(C)CC1CC1 | / | . | . | . | .
C[C@@H]1CN([C@@H](C)CO)C(=O)Cc2cc(NC(=O)CCN3CCOCC3)ccc2O[C@@H]1CN(C)S(C)(=O)=O | . | . | . | . | .
O=C(O)CCCCCCC(=O)N/N=C/c1nccs1 | / | / | / | . | /
C[C@H](CO)N1C[C@H](C)[C@@H](CN(C)C(=O)Nc2ccc(C(F)(F)F)cc2)Oc2ccc(NC(=O)Nc3ccc(C(F)(F)F)cc3)cc2C1=O | . | . | 104 | . | .
C[C@@H]1CN([C@@H](C)CO)C(=O)c2cc(NC(=O)Nc3ccccc3)ccc2O[C@@H]1CN(C)C(=O)Nc1ccc(C(F)(F)F)cc1 | . | . | 102.0 | . | .
O=C1Cc2c([nH]c3ccc([N+](=O)[O-])cc23)-c2ccccc2N1 | . | . | 99.3 | . | .
C[C@@H]1CN([C@@H](C)CO)C(=O)c2cc(NC(=O)Cc3ccccc3)ccc2O[C@H]1CN(C)Cc1ccc(C(=O)Nc2ccccc2N)cc1 | . | / | ? | . | .
C[C@H](CO)N1C[C@H](C)[C@H](CN(C)S(=O)(=O)c2ccc(F)cc2)Oc2c(NC(=O)CCCCCC(=O)Nc3ccccc3N)cccc2C1=O | . | / | 94.9 | . | .
Cc1noc(C)c1S(=O)(=O)Nc1ccc2c(c1)C(=O)N([C@H](C)CO)C[C@H](C)[C@@H](CN(C)C(=O)Nc1ccc(C(F)(F)F)cc1)OCCCC[C@@H](C)O2 | . | . | 115 | . | .
C[C@@H]1CN([C@@H](C)CO)C(=O)c2cc(NC(=O)Nc3cccc4ccccc34)ccc2O[C@@H]1CN(C)Cc1ccc2c(c1)OCO2 | . | . | . | . | .
C[C@@H]1CN([C@@H](C)CO)C(=O)Cc2cc(NC(=O)C3CCCCC3)ccc2O[C@@H]1CN(C)Cc1ccc(Cl)c(Cl)c1 | / | / | 123 | . | .
CCc1c(C)sc(NC(=O)COc2ccccc2)c1C(=O)N1CCOCC1 | . | / | . | / | .
C[C@@H]1CN([C@@H](C)CO)C(=O)c2cc(NS(=O)(=O)c3ccc(F)cc3)ccc2O[C@@H]1CN(C)Cc1ccc(Oc2ccccc2)cc1 | / | / | 112 | . | .
CCCCN1C(=O)C(O)(CC(=O)c2ccco2)c2ccccc21 (centres undefined) | . | / | 119 | / | .
COc1ccc(S(=O)(=O)Nc2ccc3c(c2)C(=O)N([C@H](C)CO)C[C@H](C)[C@H](CN(C)S(=O)(=O)c2ccc(OC)cc2)O3)cc1 | . | / | . | . | .
Cc1nc2ccc(F)cc2c2c1CCN2c1ccc(Cl)cc1 | . | / | 107.1 | . | .
C[C@@H]1CN([C@H](C)CO)C(=O)Cc2cc(NS(=O)(=O)c3ccccc3)ccc2O[C@H]1CN(C)Cc1ccc(Cl)c(Cl)c1 | . | . | 111 | . | .
Cc1ccc(S(=O)(=O)N(C)C[C@H]2OCCCC[C@@H](C)Oc3ccc(NC(=O)CCCCCC(=O)Nc4ccccc4N)cc3C(=O)N([C@H](C)CO)C[C@@H]2C)cc1 | . | / | . | . | .
C[C@@H]1CN([C@H](C)CO)C(=O)Cc2cc(NC(=O)Nc3ccc(C(F)(F)F)cc3)ccc2O[C@@H]1CN(C)C(=O)Nc1cccc2ccccc12 | . | . | . | . | .
C[C@H](CO)N1C[C@H](C)[C@H](CN(C)C(=O)Nc2ccc(F)cc2)Oc2ccc(NC(=O)Cc3cn(C)c4ccccc34)cc2C1=O | . | . | . | . | .
COc1ccc(NC(=O)Nc2cccc3c2O[C@@H](CN(C)Cc2ccc(C(=O)Nc4ccccc4N)cc2)[C@H](C)CN([C@@H](C)CO)C3=O)cc1 | . | / | 126 | . | .
COc1ccc(S(=O)(=O)Nc2ccc3c(c2)C(=O)N([C@H](C)CO)C[C@H](C)[C@H](CN(C)C(=O)Nc2ccc(C(F)(F)F)cc2)OCCCC[C@@H](C)O3)cc1 | . | . | 134 | . | .
C[C@@H]1CN([C@@H](C)CO)C(=O)CCCn2cc(nn2)CO[C@@H]1CN(C)C(=O)c1ccccc1 | / | / | / | . | /
C[C@@H]1CN([C@@H](C)CO)C(=O)Cc2cc(NC(=O)Cc3cn(C)c4ccccc34)ccc2O[C@@H]1CN(C)Cc1ccc(Oc2ccccc2)cc1 | . | . | 114.9 | . | .
COc1ccc(NC(=O)Nc2cccc3c2O[C@@H](CN(C)Cc2ccc(C(=O)Nc4ccccc4N)cc2)[C@@H](C)CN([C@@H](C)CO)C3=O)cc1 | . | / | 129 | . | .
SMILES | PD-1 reverse act | Shh pathway inh | NOMO-1 viab | YB-1 expression | MITF inhib
C[C@H]1CN([C@@H](C)CO)C(=O)Cc2cc(NC(=O)Nc3ccc(C(F)(F)F)cc3)ccc2O[C@H]1CN(C)Cc1ccncc1 | . | . | 134 | . | .
C[C@@H]1CN([C@H](C)CO)C(=O)Cc2cc(NS(=O)(=O)c3ccccc3)ccc2O[C@@H]1CN(C)Cc1ccc(-c2ccccc2)cc1 | . | . | 104 | . | .
O=C(N/N=C/c1ccc2c(c1)Cc1ccccc1-2)c1ccccn1 | / | / | / | . | /
C/C1=C/C[C@H](O)/C(C)=C\[C@H]2OC(=O)[C@@H](C)[C@@H]2CC1 | . | . | . | . | .
C[C@@H]1CN([C@H](C)CO)C(=O)c2cc(NC(=O)Nc3ccc4c(c3)OCO4)ccc2O[C@H]1CN(C)Cc1ccncc1 | . | / | . | . | .
C[C@H]1CN([C@@H](C)CO)C(=O)Cc2cc(NS(C)(=O)=O)ccc2O[C@@H]1CN(C)C | . | . | . | . | .
C[C@@H]1CN([C@H](C)CO)C(=O)Cc2cc(NS(=O)(=O)c3ccccc3)ccc2O[C@@H]1CN(C)Cc1ccc(Cl)c(Cl)c1 | . | ? | 85 | . | .
C[C@H]1CN([C@@H](C)CO)C(=O)Cc2cc(NS(=O)(=O)c3ccc(F)cc3)ccc2O[C@@H]1CN(C)Cc1ccc(-c2ccccc2)cc1 | / | . | 122 | . | .
O=C(Cn1cnc([N+](=O)[O-])n1)Nc1cccc2ccccc12 | / | / | . | / | .
Cc1ccc(S(=O)(=O)Nc2ccc3c(c2)CC(=O)N([C@H](C)CO)C[C@@H](C)[C@@H](CN(C)C(=O)Nc2ccc(C(F)(F)F)cc2)O3)cc1 | / | / | . | . | .
O=S(=O)(NCCNC/C=C/c1ccc(Br)cc1)c1cccc2cnccc12 | . | 81 | . | . | .
COc1cc2c(c(OC)c1OC)-c1cc3c(cc1C[C@H]1C(=O)OC[C@@H]1C2)OCO3 | . | . | 105.8 | . | .
COc1ccc(CN(C)C[C@H]2Oc3ccc(NS(=O)(=O)c4ccc(Cl)cc4)cc3C(=O)N([C@H](C)CO)C[C@H]2C)cc1 | / | . | . | . | .
C[C@@H]1CN([C@H](C)CO)C(=O)Cc2cc(NS(=O)(=O)c3ccc(Cl)cc3)ccc2O[C@H]1CN(C)CC1CC1 | . | . | . | . | .
